USP17 inh = inhibitors of human USP17 deubiquitinase; Ubiquitin carboxyl-terminal hydrolase 17-like protein 5 (Homo sapiens), A8MUK1; inhibition, % at 50 µM; purified USP17, Ub-rhodamine cleavage fluorescence, 3 h; AID 1645855, 2021; hit rate 6.5% among 47,000
Target sequence (A8MUK1 whole entry, looked up): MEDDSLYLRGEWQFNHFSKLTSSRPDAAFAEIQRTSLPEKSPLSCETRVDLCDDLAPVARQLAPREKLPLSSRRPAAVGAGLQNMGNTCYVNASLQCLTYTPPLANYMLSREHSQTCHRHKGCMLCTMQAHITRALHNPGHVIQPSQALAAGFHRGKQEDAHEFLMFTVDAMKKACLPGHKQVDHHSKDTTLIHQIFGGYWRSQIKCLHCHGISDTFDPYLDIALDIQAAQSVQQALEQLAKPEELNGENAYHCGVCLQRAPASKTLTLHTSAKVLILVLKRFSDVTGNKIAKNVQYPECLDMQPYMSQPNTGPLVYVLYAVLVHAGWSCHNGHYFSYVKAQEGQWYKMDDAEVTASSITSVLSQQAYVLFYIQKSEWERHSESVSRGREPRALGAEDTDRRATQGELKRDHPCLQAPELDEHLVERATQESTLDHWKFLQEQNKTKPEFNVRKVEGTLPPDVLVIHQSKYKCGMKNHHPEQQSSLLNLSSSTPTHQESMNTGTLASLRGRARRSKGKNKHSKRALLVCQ
USP30 block = inhibitors of human USP30 deubiquitinase | Ubiquitin carboxyl-terminal hydrolase 30 (Homo sapiens), Q70CQ3 | purified USP30, Ub-rhodamine cleavage fluorescence | inhibition, % at 25 µM | hit rate 5.3% among 47,000 | AID 1645860, 2021
USP8 block = inhibitors of human USP8 deubiquitinase. Ubiquitin carboxyl-terminal hydrolase 8 (Homo sapiens), P40818. purified USP8, Ub-rhodamine cleavage fluorescence, 30 min. inhibition, % at 20 µM. hit rate 4.2% among 47,000. AID 1645853, 2021
USP10 block = inhibitors of human USP10 deubiquitinase; Ubiquitin carboxyl-terminal hydrolase 10 (Homo sapiens), Q14694; purified USP10, Ub-rhodamine fluorescence, 60 min; inhibition, % at 20 µM; hit rate 1.1% among 47,000; AID 1645856, 2021
USP7 block = inhibitors of human USP7 deubiquitinase | Ubiquitin carboxyl-terminal hydrolase 7 (Homo sapiens), Q93009 | purified USP7, Ub-rhodamine cleavage fluorescence | inhibition, % at 20 µM | hit rate 0.3% among 47,000
USP28 block = inhibitors of human USP28 deubiquitinase; hit rate 3% among 47,000; inhibition, % at 25 µM; Ubiquitin carboxyl-terminal hydrolase 28 (Homo sapiens), Q96RU2; purified USP28, Ub-rhodamine cleavage fluorescence, 30 min
An asterisk follows results filed as active; . = no result given. Only some compounds are listed: those with a hit (about 13% of all), similar ones and a draw of the others. Cut-off read from the data, not from the text of the source: active = inhibition above about 30%; inactive = the rest.

SMILES | USP17 inh | USP30 block | USP8 block | USP10 block | USP7 block | USP28 block
CCC(=O)CCCCC[C@@H]1NC(=O)[C@H]2CCCCN2C(=O)[C@H]([C@@H](C)CC)NC(=O)[C@H](Cc2cn(OC)c3ccccc23)NC1=O | 36* | 0 | -15 | 0 | 0 | 13
O=C1CSC(c2ccc3c(c2)OCO3)c2c(n(C3CCCC3)[nH]c2=O)N1 (stereo not drawn) | 0 | 23 | 0 | 0 | -3 | 2
Cc1ccc(C2SCC(=O)Nc3c2c(=O)[nH]n3C2CCCCCC2)cc1 (stereo not drawn) | 19 | 29 | 73* | 15 | 14 | 9
CN1C(=O)[C@@]23CC4=CC=C[C@H](O)C4N2C(=O)[C@]1(CO)SS3 (stereo partly drawn) | -27 | 35* | -17 | -8 | 0 | -13
CCOc1ccc(C2SCC(=O)Nc3c2c(=O)[nH]n3C2CCCC2)cc1 (stereo not drawn) | 12 | 19 | 23 | 2 | 13 | 8
Cc1ccc2c(c1)-c1onc(C(=O)N3CCC4(CC3)OCCO4)c1CO2 | -13 | 4 | 5 | 4 | -21 | 0
O=C1CSC(c2ccc(Cl)cc2)c2c(-c3ccccc3)nn(-c3ccccc3)c2N1 (stereo not drawn) | 5 | 32* | 7 | 3 | -1 | 43*
Cc1nn(C2CCCC2)c2c1C(c1ccc3c(c1)OCO3)SCC(=O)N2 (stereo not drawn) | -12 | 30* | -160 | 3 | 3 | 9
C/C=C/[C@H]1O[C@@](O)([C@@H](C)[C@H](O)[C@H](C)[C@H]2OC(=O)/C(OC)=C/C(C)=C[C@@H](C)[C@@H](O)[C@@H](CC)[C@@H](O)[C@H](C)C/C(C)=C/C=C/[C@@H]2OC)C[C@@H](O[C@H]2C[C@@H](O)[C@H](OC(N)=O)[C@@H](C)O2)[C@@H]1C | -3 | -39 | -5 | -5 | 2 | -26
Clc1ccc(-c2cc(N3CCOCC3)n[nH]2)cc1 | -6 | 0 | -33 | 5 | -3 | -5
COc1cc(C2SCC(=O)Nc3c2c(-c2ccccc2)nn3-c2ccccc2)cc(OC)c1OC (stereo not drawn) | 7 | -1 | -11 | 0 | 10 | 77*
COc1cccc(C2SCC(=O)Nc3c2c(C)nn3-c2nc(C)cc(C)n2)c1 (stereo not drawn) | -5 | -11 | -6 | -3 | -6 | -13
O=C1CSC(c2cccc([N+](=O)[O-])c2)c2c(n(C3CCCCC3)[nH]c2=O)N1 (stereo not drawn) | 0 | -11 | -46 | 4 | 7 | -4
CCOC(=O)c1c(C)n(C2CC2)c2ccc(OC)cc12 | 5 | -8 | 8 | 0 | -4 | 37*
O=C1c2c(O)c(Cl)cc3c2[C@@]2(Oc4cc(Cl)c(O)c5c4[C@]3(O2)[C@@H]2O[C@@H]2C5=O)[C@@H]2O[C@H]12 | 76* | 6 | 54* | 69* | 93* | 78*
Cc1ccc(OCCCn2cc(C(=O)C(C)(C)C)c3ccccc32)cc1 | 3 | 0 | 28 | 10 | -34 | 1
O=C(Nc1ccccn1)c1c(O)c2ccccc2n(Cc2ccccc2)c1=O | 14 | 12 | 69* | 9 | 6 | -1
O=C(c1nc(-c2ccncc2)no1)N1CCC2(CC1)OCCO2 | 4 | 7 | 31* | 2 | 0 | 1
O=S1(=O)Cc2cnc(N3CCCC3)nc2[C@H]2CN(CC3CC3)C[C@H]21 | -13 | 7 | -11 | 0 | -10 | -6
O=C(NCc1ccccn1)c1cc2cccnc2n(Cc2ccccc2)c1=O | -62 | -178 | -35 | -5 | -50 | -49
Cc1cc(C)nc(-n2nc(C)c3c2NC(=O)CSC3c2ccccc2F)n1 (stereo not drawn) | 37* | 87* | -6 | -4 | -2 | 2
COc1ccc(-c2cn(C[C@H]3CC4CCN3C[C@@H]4C(=O)N3CCOCC3)nn2)cc1 (stereo partly drawn) | -8 | -6 | 4 | 0 | 2 | -2
O=C1CSC(c2cccc([N+](=O)[O-])c2)c2c(n(C3CCCCCC3)[nH]c2=O)N1 (stereo not drawn) | . | 28 | 40* | 10 | 1 | 8

High-throughput results (PubChem)
